Screening results (PubChem)
BAZ2B block: qHTS Assay for Inhibitors of BAZ2B; hit rate 4.4% among 360,000; Bromodomain adjacent to zinc finger domain protein 2B (Homo sapiens), Q9UIF8; Potency, µM (series often up to 114 µM), without a hit: at the highest dose activity change, negative = inhibition, most hits filed as inhibitors; AlphaScreen BAZ2B-H3K14Ac peptide displacement; AID 504333, 2011; note: potency is the fitted concentration of half-maximal effect; % is set by controls: 0 for no effect and ±100 for the full control effect; nearly all actives have a fitted effect of over 60% in size
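BAZ2B 50 nM plus b-H3(5-23)K14Ac 50 nM, PBS pH 7.4/0.01% Tween-20, 30 min RT; compound added (max 110 uM), 30 min RT; streptavidin donor/Ni-chelate acceptor beads 10 ug/mL final, 20 min dark; AlphaScreen read.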
G9a inh: qHTS Assay for Inhibitors of Histone Lysine Methyltransferase G9a; Histone-lysine N-methyltransferase EHMT2 (Homo sapiens), Q96KQ7; G9a H3K9 monomethylation, AlphaScreen, 2 h; Potency, µM (top dose mostly 102 µM), inactives show at the top dose activity, negative = inhibition, actives largely listed as inhibitors; hit rate 8.8% among 350,000; AID 504332, 2011; note: potency is the fitted concentration of half-maximal effect; % is set by controls: 0 for no effect and ±100 for the full control effect; nearly all actives have a fitted effect of over 75% in size
Target sequence (Q96KQ7 913-1193 limits assumed): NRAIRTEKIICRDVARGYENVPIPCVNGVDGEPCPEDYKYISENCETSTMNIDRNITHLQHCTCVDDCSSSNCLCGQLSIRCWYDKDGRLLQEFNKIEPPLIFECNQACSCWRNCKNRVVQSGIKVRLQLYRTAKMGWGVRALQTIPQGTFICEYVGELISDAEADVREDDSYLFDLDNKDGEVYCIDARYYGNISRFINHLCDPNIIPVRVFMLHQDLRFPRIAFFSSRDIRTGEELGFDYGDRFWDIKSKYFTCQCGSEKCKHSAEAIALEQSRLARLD
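Chemiluminescent proximity detection of H3K9 monomethylation, read after 10 min bead incubation in the dark. Reaction: 20 nM G9a, 500 nM biotin-H3K9 peptide, 20 uM SAM cofactor, 2 h, room temperature, following 15 min enzyme-compound preincubation.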
HP1b binding inh: HTS for Inhibitors of HP1-beta Chromodomain Interactions with Methylated Histone Tails | Chromobox protein homolog 1 (Homo sapiens), P83916 | AlphaScreen HP1-beta / biotin-H3K9me3 peptide binding | Potency, µM (highest dose often 114 µM), for the others: top-dose activity change, negative = inhibition, usual class: inhibitors | hit rate 0.56% among 390,000 | AID 540317, 2011; note: potency is the fitted concentration of half-maximal effect; nearly all actives have a fitted effect of over 70% in size
Target sequence (P83916 whole entry, looked up): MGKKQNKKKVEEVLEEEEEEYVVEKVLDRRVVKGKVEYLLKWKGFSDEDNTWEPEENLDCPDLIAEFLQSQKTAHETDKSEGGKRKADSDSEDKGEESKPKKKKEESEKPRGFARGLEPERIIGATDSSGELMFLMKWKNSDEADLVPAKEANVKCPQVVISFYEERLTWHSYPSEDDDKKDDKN
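HP1-beta protein (50 nM final) preincubated 30 min at room temperature with biotinylated H3(1-18)K9me3 peptide (50 nM) in PBS pH 7.4, 0.01% Tween-20, then compound added for 30 min. AlphaScreen streptavidin donor/nickel chelate acceptor beads (10 ug/mL final), 30 min dark, luminescence read.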
PLK1 PBD block: qHTS for Inhibitors of PLK1-PDB (polo-like kinase 1 - polo-box domain): Primary Screen | Serine/threonine-protein kinase PLK1 (Homo sapiens), P53350 | Plk1 PBD binding of FITC phosphopeptide, fluorescence polarization | Potency, µM, for the others: max response, negative = inhibition, most hits filed as inhibitors | hit rate 2.8% among 360,000; note: potency is the fitted concentration of half-maximal effect; series mostly up to about 57 µM; % is set by controls: 0 for no effect and ±100 for the full control effect; nearly all actives have a fitted effect of over 65% in size
PI5P4Ka inh: qHTS for Inhibitors of phosphatidylinositol 5-phosphate 4-kinase (PI5P4K) | AID 652105, 2013 | Phosphatidylinositol 5-phosphate 4-kinase type-2 alpha (Homo sapiens), P48426 | PI5P4Kalpha enzyme, ADP-Glo luminescence, 60 min; hits give low values | hit rate 1.2% among 330,000 | max response, %; active = max response of -50% or lower; inconclusive = between -30% and -50%; inactive = -30% or higher; note: value at the top dose of about 77 µM; % is set by controls: 0 for no effect and ±100 for the full control effect
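Reactions run in 0.038 M HEPES pH 7.4, 0.28 mM EGTA, 0.1% CHAPS and 5% DMSO, with PI5P4Kalpha, substrate, compound and 5 microM ATP final, one hour at room temperature. Readout is ADP-Glo luminescence.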
JMJD2A Tudor inh: qHTS Assay for Inhibitors of JMJD2A-Tudor Domain | Lysine-specific demethylase 4A (Homo sapiens), O75164 | AlphaScreen JMJD2A-Tudor / H3K4me3 peptide binding | Potency, µM (titrated, usually from 114 µM), without a hit: at the highest dose activity change, negative = inhibition, most hits filed as inhibitors | hit rate 4.4% among 390,000 | AID 504339, 2011; note: potency is the fitted concentration of half-maximal effect; % is set by controls: 0 for no effect and ±100 for the full control effect; nearly all actives have a fitted effect of over 50% in size
Starred values were filed as active, the others as inactive; [ ] = remark or other dose. This is a sample that favours compounds with a hit; in the whole collection about 12% have one here. Unless noted, calls come from the whole dose curve; as a rule, active = well fitted curve in the direction sought with a large enough effect; inconclusive = small, poorly fitted or top-dose-only effect, or another doubt; inactive = no such curve, though single readings can be large; an effect the other way counts as inactive or inconclusive.

Fc1ccc(Sc2ccccc2CNC2=NCCN2)cc1 was read as BAZ2B block -5.4%, G9a inh 6.31µM*, HP1b binding inh 10.0%, PLK1 PBD block -4.5%, PI5P4Ka inh 1.2 and JMJD2A Tudor inh -14.2%.
Screening Cn1c2ccccc2c2cnn(CC(=O)Nc3ccccc3C(F)(F)F)c(=O)c21 returned BAZ2B block -1.9%, G9a inh -2.2%[59 µM], HP1b binding inh 29.5% and JMJD2A Tudor inh -8.1%.
Screening CC(C)c1ccc(-c2csc3ncnc(N4CCN(C)CC4)c23)cc1 returned BAZ2B block -24.1%, G9a inh -7.4%, HP1b binding inh -5.8%, PLK1 PBD block 2.5%, PI5P4Ka inh 11.6 and JMJD2A Tudor inh -3.1%.
`CCC1CCCCN1c1nc(-c2cccc(OC)c2O)nc2ccccc12` (stereo not drawn) gave BAZ2B block inconclusive, G9a inh 39.8µM*, HP1b binding inh -24.9%, PLK1 PBD block -3.5% and JMJD2A Tudor inh inconclusive.
For CCOc1ccc(NC(=O)CC2C(=O)N(CC)C(=S)N2CCNC(C)=O)cc1 (stereo not drawn) the results were BAZ2B block 3.6%, G9a inh -5.8%, HP1b binding inh 13.3%, PLK1 PBD block -3.8%, PI5P4Ka inh -3.0 and JMJD2A Tudor inh -6.6%.
Screening Cc1oc(-c2ccc(Cl)cc2)nc1CS(=O)CC(=O)NC1CC1 (stereo not drawn) returned BAZ2B block -9.4%, G9a inh -23.9%, HP1b binding inh 45.0%, PLK1 PBD block -6.8%, PI5P4Ka inh -1.4 and JMJD2A Tudor inh -2.7%.
CC[C@]1(O)C[C@@H]2CN(CCc3c([nH]c4ccccc34)[C@@](C(=O)OC)(c3cc4c(cc3OC)N(C)C3[C@]45CCN4CC=C[C@](CC)(C45)[C@@H](OC(C)=O)[C@]3(O)C(=O)OC)C2)C1 (stereo partly drawn) was read as G9a inh 14.1µM*.
`CN(c1ccccc1)c1ccc(/C=N/N2CCOCC2)cc1` gave BAZ2B block 50.1µM*, G9a inh inconclusive, HP1b binding inh 50.1µM*, PLK1 PBD block -9.1%, PI5P4Ka inh 1.4 and JMJD2A Tudor inh 44.7µM*.
For Cc1ccc(NC(=O)c2c(NC(=O)c3ccc(F)cc3)sc3c2CCCC3)cc1C the results were BAZ2B block -6.7%, G9a inh inconclusive, HP1b binding inh -11.8% and JMJD2A Tudor inh -31.0%.
`COc1cc(C2NC(C(=O)O)CS2)ccc1OCc1ccccc1C#N` (stereo not drawn) gave BAZ2B block -2.8% and G9a inh 20µM*.
Screening COc1ccc(N2C(=O)[C@@H]3C(c4cccnc4)=NO[C@@H]3C2=O)cc1 returned BAZ2B block -20.2%, HP1b binding inh 26.4%, PLK1 PBD block -15.8%, PI5P4Ka inh -17.8 and JMJD2A Tudor inh -35.1%.
Screening c1coc(CN(Cc2ccco2)c2ncnc3c2oc2ccccc23)c1 returned BAZ2B block inconclusive, G9a inh 14.1µM*, HP1b binding inh -4.5%, PLK1 PBD block -10.1%, PI5P4Ka inh 1.4 and JMJD2A Tudor inh 39.8µM*.
For CCC(C)C(NC(=O)OC(C)(C)C)C(=O)NC1COC2CC(n3ccc(=O)[nH]c3=O)OC12 (stereo not drawn) the results were HP1b binding inh 22.1% and JMJD2A Tudor inh -3.4%.
CC1=C(C(=O)N2CCCCCC2)CC(CC(=O)NCc2ccco2)C(=O)N1Cc1ccccc1 (stereo not drawn) was read as PLK1 PBD block -2.9% and PI5P4Ka inh 0.8.
Screening Cc1ccnc2c1ccc1cccnc12 returned BAZ2B block 2.82µM*, G9a inh 12.6µM*, HP1b binding inh 43.5%, PLK1 PBD block -1.9%, PI5P4Ka inh 5.7 and JMJD2A Tudor inh 5.62µM*.
For Nc1ccc2nc(CCCCCCCCc3nc4ccc(N)cc4[nH]3)[nH]c2c1 the results were BAZ2B block 22.4µM*, G9a inh 31.6µM*, HP1b binding inh 3.7%, PLK1 PBD block -12.1%, PI5P4Ka inh -4.8 and JMJD2A Tudor inh 50.1µM*.
CN1CC(c2ccccc2)Oc2ccccc2C1=S (stereo not drawn) was read as HP1b binding inh 52.4%, PLK1 PBD block 1.3%, PI5P4Ka inh 6.1 and JMJD2A Tudor inh -12.1%.
For COC(=O)C[C@@H]1CC[C@H](NC(=O)CC2CC2)[C@@H](CO)O1 the results were PLK1 PBD block -19.8% and PI5P4Ka inh -6.7.
Clc1ccccc1C1=CC(c2ccco2)n2ncnc2N1 (stereo not drawn) was read as BAZ2B block -22.5%, G9a inh 35.5µM*, HP1b binding inh 19.9%, PLK1 PBD block -24.4%, PI5P4Ka inh -3.1 and JMJD2A Tudor inh -14.2%.
For COc1ccc(-c2sc(Nc3ccc(F)c(F)c3F)nc2CCC(=O)NN)cc1 the results were BAZ2B block -34.7%, G9a inh -47.9%, HP1b binding inh -23.1%, PLK1 PBD block -1.1%, PI5P4Ka inh 13.6 and JMJD2A Tudor inh 56.2µM*.
`N#Cc1ccccc1CSc1nnc(-c2ccc(Br)cc2)o1` gave BAZ2B block -11.8%, G9a inh -3.2%[59 µM], HP1b binding inh 25.2% and JMJD2A Tudor inh -8.6%.
Screening N#Cc1ccc(CN2CCN(C(=O)C3CC(=O)N(c4ccccc4F)C3)CC2)cc1 (stereo not drawn) returned HP1b binding inh 21.0%, PLK1 PBD block -10.6%, PI5P4Ka inh 2.3 and JMJD2A Tudor inh -17.3%.
`COC(=O)c1sc2cc(C(F)(F)F)cnc2c1-c1cccnc1` gave BAZ2B block 12.4%, G9a inh 15.6%[59 µM], HP1b binding inh 3.2%, PLK1 PBD block -7.6% and JMJD2A Tudor inh -9.0%.
Screening O=C(C[n+]1cccc2ccccc21)c1ccc(Cl)cc1 returned BAZ2B block -23.8%, G9a inh inconclusive, HP1b binding inh 16.3%, PLK1 PBD block -5.1%, PI5P4Ka inh 0.2 and JMJD2A Tudor inh -14.0%.
